Outcome and AC50 data for six molecules are collected here from PubChem BioAssay (EPA / NIEHS).

The structures appear in SMILES notation. Values joined by “and” are separate entries in the source; they are usually repeats but may differ in a detail not shown here. Identical values can stand only once. Where a structure was tested more than once in an assay, its records may differ in their call. Active and inactive are the calls of the source. How the source made its calls: active means hit-call score of the fitted dose curve at least 0.9, where 1 is the maximum; inactive means score below 0.9.

Read-out in assay [1]: TIMP metallopeptidase inhibitor 2 (TIMP2), TIMP2 (gene 7077)
Kind of assay: BSK_KF3CT_TIMP2: BioMAP Diversity Plus: KF3CT Assay for TIMP metallopeptidase inhibitor 2 (TIMP2) Biomarker Activity (AID 2283071). The settings on record: primary human keratinocytes with fibroblasts; actives raise or lower the signal. A digest of the protocol:
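Co-culture of human primary keratinocytes and foreskin fibroblasts, measured 24 h after chemical dosing. TIMP-2 quantified by ELISA and fitted in both directions relative to DMSO. Cytotoxicity checked in parallel cultures by SRB total-protein staining.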

Read-out in assay [2]: Transforming growth factor beta 1 (TGFb1), TGFB1 (gene 7040)
Briefly: BSK_KF3CT_TGFb1: BioMAP Diversity Plus: KF3CT Assay for Transforming growth factor beta 1 (TGFb1) Biomarker Activity (AID 2283072). The following applies: primary human keratinocytes with fibroblasts; actives raise or lower the signal. Summed up: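 Human keratinocyte/foreskin fibroblast co-culture; TGF-b1 measured by ELISA 24 h after dosing, fitted bidirectionally versus DMSO. Cytotoxicity checked in parallel cultures by total protein (SRB staining, 560 nm).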

Read-out in assay [3]: C-C motif chemokine 2 (Homo sapiens) (UniProt P13500)
Briefly: BSK_KF3CT_MCP1: BioMAP Diversity Plus: KF3CT Assay for Monocyte Chemoattractant Protein 1 (MCP1/CCL2) Biomarker Activity (AID 2283073). The settings on record: primary human keratinocytes with fibroblasts; actives raise or lower the signal. A digest of the protocol:
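KF3CT skin co-culture (keratinocytes/foreskin fibroblasts), 24 h post-dose; MCP-1 by ELISA; gain/loss of signal fit bidirectionally vs DMSO baseline.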

Read-out in assay [4]: Matrix Metallopeptidase 9 (MMP9), MMP9 (gene 4318)
Briefly: BSK_KF3CT_MMP9: BioMAP Diversity Plus: KF3CT Assay for Matrix Metallopeptidase 9 (MMP9) Biomarker Activity (AID 2283074). The settings on record: primary human keratinocytes with fibroblasts; actives raise or lower the signal. Summed up: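 Human keratinocyte/foreskin fibroblast co-culture; compound added; 24 h; MMP-9 by ELISA; bidirectional fit vs DMSO baseline.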

Read-out in assay [5]: urokinase plasminogen activator (uPA), PLAU (gene 5328)
Briefly: BSK_KF3CT_uPA: BioMAP Diversity Plus: KF3CT Assay for urokinase plasminogen activator (uPA) Biomarker Activity (AID 2283075). The settings on record: primary human keratinocytes with fibroblasts; actives raise or lower the signal. A digest of the protocol: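 ELISA readout of uPA, analyzed for signal gain or loss relative to DMSO, from a human primary keratinocyte–foreskin fibroblast co-culture measured 24 h after chemical treatment.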

Read-out in assay [6]: CD40, CD40 (gene 958)
Kind of assay: BSK_LPS_CD40: BioMAP Diversity Plus: LPS Assay for CD40 Biomarker Activity (AID 2283076). The settings on record: primary human HUVEC with PBMC; actives raise or lower the signal. A digest of the protocol: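 ELISA readout of CD40 in HUVEC/PBMC co-culture (BSK_LPS system), 24 h post-dosing; bidirectional curve fit, DMSO baseline; parallel SRB total-protein staining for cytotoxicity.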

Read-out in assay [7]: E-selectin (Homo sapiens) (UniProt P16581)
Briefly: BSK_LPS_Eselectin: BioMAP Diversity Plus: LPS Assay for Eselectin Biomarker Activity (AID 2283077). The following applies: primary human HUVEC with PBMC; actives raise or lower the signal. Summed up: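 ELISA readout of E-selectin, 24 h post-dose, HUVEC + PBMC co-culture (LPS system). Gain or loss of signal vs DMSO baseline, bidirectional fit.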

Read-out in assay [8]: Interleukin-8 (IL8), CXCL8 (gene 3576)
Briefly: BSK_LPS_IL8: BioMAP Diversity Plus: LPS Assay for Interleukin-8 (IL8) Biomarker Activity (AID 2283078). The settings on record: primary human HUVEC with PBMC; actives raise or lower the signal. Summed up: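 HUVEC + PBMC co-culture, LPS-activated; test chemicals dosed, IL-8 read by ELISA at 24 h. Bidirectional curve fit vs DMSO baseline (gain or loss of signal).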

The nature of assay [9]: BSK_LPS_SRB: Viability Assessment in the BioMAP Diversity Plus: LPS Assay (AID 2283079).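 Further: total protein by sulforhodamine B absorbance as a cytotoxicity measure; measured one day after compound addition; fitted in both directions against DMSO so loss or gain of signal counts.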 The following applies: primary human HUVEC with PBMC. Summed up: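 HUVEC + PBMC co-culture, LPS-stimulated; compound 24 h. 10% TCA fix, 0.1% SRB stain, A560. Bidirectional fit vs DMSO.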
Read-out in assay [10]: Interleukin-1 alpha (IL1a), IL1A (gene 3552)
Briefly: BSK_LPS_IL1a: BioMAP Diversity Plus: LPS Assay for Interleukin-1 alpha (IL1a) Biomarker Activity (AID 2283080). The following applies: primary human HUVEC with PBMC; actives raise or lower the signal. A digest of the protocol:
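HUVEC/PBMC co-culture, LPS system; 24 h after dosing; IL-1a by ELISA; gain or loss of signal fitted bidirectionally vs DMSO baseline.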

Read-out in assay [11]: Macrophage colony-stimulating factor (MCSF), CSF1 (gene 1435)
Briefly: BSK_LPS_MCSF: BioMAP Diversity Plus: LPS Assay for Macrophage colony-stimulating factor (MCSF) Biomarker Activity (AID 2283083). The following applies: primary human HUVEC with PBMC; actives raise or lower the signal. Summed up: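 HUVEC + PBMC co-culture (human primary), 24 h post-dose; M-CSF by ELISA; gain/loss of signal fitted bidirectionally vs DMSO baseline.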

Read-out in assay [12]: Tumor necrosis factor (Homo sapiens) (UniProt P01375)
Kind of assay: BSK_LPS_TNFa: BioMAP Diversity Plus: LPS Assay for Tumour Necrosis Factor alpha (TNFa) Biomarker Activity (AID 2283085). The settings on record: primary human HUVEC with PBMC; actives raise or lower the signal. A digest of the protocol: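 Human umbilical vein endothelial cells co-cultured with PBMC and stimulated with LPS. TNFa was measured by ELISA 24 h after chemical dosing, fitted bidirectionally relative to DMSO.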

Read-out in a further assay: CD38, CD38 (gene 952)
Kind of assay: BSK_SAg_CD38: BioMAP Diversity Plus: SAg Assay for CD38 Biomarker Activity (AID 2283087). The following applies: primary human HUVEC with PBMC; actives raise or lower the signal. A digest of the protocol: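 Human HUVEC plus PBMC co-culture stimulated with superantigen; CD38 measured by ELISA 24 h after chemical dosing. Fluorescence read-out, bidirectional fit against DMSO; cytotoxicity tracked in parallel by SRB and Alamar Blue.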

Read-out in assay [13]: CD40, CD40 (gene 958)
Briefly: BSK_SAg_CD40: BioMAP Diversity Plus: SAg Assay for CD40 Biomarker Activity (AID 2283088). The following applies: primary human HUVEC with PBMC; actives raise or lower the signal. Summed up: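 HUVEC/PBMC co-culture, 24 h post-dose; CD40 by ELISA, fluorescence intensity; bidirectional fit vs DMSO negative control.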

Read-out in a further assay: CD69, CD69 (gene 969)
Kind of assay: BSK_SAg_CD69: BioMAP Diversity Plus: SAg Assay for CD69 Biomarker Activity (AID 2283089). The settings on record: primary human HUVEC with PBMC; actives raise or lower the signal. A digest of the protocol:
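Values derive from bidirectional fitting relative to DMSO vehicle. Cells: umbilical vein endothelium plus peripheral blood mononuclear cells, treated 24 h before fluorescent ELISA for CD69.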

Read-out in assay [14]: Monocyte Chemoattractant Protein-1 (MCP1), CCL2 (gene 6347)
Briefly: BSK_SAg_MCP1: BioMAP Diversity Plus: SAg Assay for Monocyte Chemoattractant Protein-1 (MCP1) Biomarker Activity (AID 2283090). The settings on record: primary human HUVEC with PBMC; actives raise or lower the signal. A digest of the protocol: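 MCP-1 levels in the endothelial–PBMC SAg co-culture were quantified by ELISA at 24 h post-dosing; both increases and decreases versus DMSO scored. Cytotoxicity monitored by SRB total protein in parallel cultures.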

Read-out in assay [15]: Vascular cell adhesion molecule 1 (VCAM1), VCAM1 (gene 7412)
Briefly: BSK_LPS_VCAM1: BioMAP Diversity Plus: LPS Assay for Vascular cell adhesion molecule 1 (VCAM1) Biomarker Activity (AID 2283086). The settings on record: primary human HUVEC with PBMC; actives raise or lower the signal. Summed up: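 Human umbilical vein endothelial cells co-cultured with PBMC and stimulated with LPS; VCAM-1 measured by ELISA 24 h after dosing. Bidirectional curve fitting against DMSO baseline; cytotoxicity tracked in parallel by SRB total-protein staining.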

Assay [16] is described as follows: BSK_LPS_PGE2: BioMAP Diversity Plus: LPS Assay for Prostaglandin E2 (PGE2) Biomarker Activity (AID 2283082). The settings on record: primary human HUVEC with PBMC; actives raise or lower the signal. Summed up:
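HUVEC plus human PBMC co-culture stimulated with LPS; secreted PGE2 quantified by ELISA 24 h after chemical dosing. Activity fitted bidirectionally against DMSO baseline; parallel SRB staining (0.1% SRB after 10% TCA fixation, 560 nm) flags overt cytotoxicity.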

Read-out in assay [17]: Tissue Factor, F3 (gene 2152)
Briefly: BSK_LPS_TissueFactor: BioMAP Diversity Plus: LPS Assay for Tissue Factor Biomarker Activity (AID 2283084). The settings on record: primary human HUVEC with PBMC; actives raise or lower the signal. Summed up: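 HUVEC/PBMC co-culture, LPS-activated; CD142 ELISA read 24 h post-dose; bidirectional curve fit vs DMSO negative control.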

Chain of Tumor necrosis factor (Homo sapiens) (P01375 whole entry, looked up): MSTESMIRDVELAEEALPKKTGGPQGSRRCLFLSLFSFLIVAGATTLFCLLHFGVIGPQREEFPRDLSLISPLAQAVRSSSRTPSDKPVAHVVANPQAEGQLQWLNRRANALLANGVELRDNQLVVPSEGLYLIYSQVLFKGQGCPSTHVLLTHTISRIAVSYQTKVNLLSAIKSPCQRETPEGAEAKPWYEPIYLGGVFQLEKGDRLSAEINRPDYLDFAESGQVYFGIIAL
Chain of E-selectin (Homo sapiens) (P16581 whole entry, looked up): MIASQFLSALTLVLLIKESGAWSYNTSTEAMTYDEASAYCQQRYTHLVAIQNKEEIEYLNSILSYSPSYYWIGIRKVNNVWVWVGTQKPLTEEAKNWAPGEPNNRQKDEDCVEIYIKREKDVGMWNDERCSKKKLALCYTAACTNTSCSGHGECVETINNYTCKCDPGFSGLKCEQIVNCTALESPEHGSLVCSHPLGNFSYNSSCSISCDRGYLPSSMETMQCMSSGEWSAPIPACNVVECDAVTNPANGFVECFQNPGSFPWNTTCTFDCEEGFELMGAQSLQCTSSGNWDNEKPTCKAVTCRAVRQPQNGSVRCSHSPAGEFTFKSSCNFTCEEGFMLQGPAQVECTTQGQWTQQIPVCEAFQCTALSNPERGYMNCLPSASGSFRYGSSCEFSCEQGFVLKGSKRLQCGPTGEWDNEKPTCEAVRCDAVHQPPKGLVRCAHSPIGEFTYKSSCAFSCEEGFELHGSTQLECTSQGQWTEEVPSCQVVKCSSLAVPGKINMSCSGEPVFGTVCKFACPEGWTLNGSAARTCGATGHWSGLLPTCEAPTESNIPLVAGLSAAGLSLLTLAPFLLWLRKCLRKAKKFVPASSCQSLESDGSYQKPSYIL

Regarding `ClC(Cl)(Cl)c1ccccc1`, the outcome was “inactive” in [1]; “inactive” in assay [2]; “inactive” in assay [3]; “inactive” in assay [4]; “inactive” in [5]; “inactive” in the assay with CD40, CD40 (gene 958) [6]. Moreover, the outcome in assay [7], in assay [8], in [9], in assay [10], in [11] and in [12] was inactive. Moreover, the outcome is “inactive” with CD38, CD38 (gene 952); “inactive” in the assay with CD40, CD40 (gene 958) [13]; “inactive” with CD69, CD69 (gene 969); “inactive” in [14].
With `CCN(CC)c1ccccc1`, the outcome in [1] was “inactive”; in assay [2], “inactive”; in assay [3], “inactive”; in assay [4], “inactive”; in assay [5] it was “inactive”; with CD40, CD40 (gene 958) [6], “inactive”. In addition, the result in assay [7], in [8], in assay [9], in assay [10], in assay [11] and in assay [12] was inactive. Further, the outcome is “inactive” in [15]; “inactive” with CD38, CD38 (gene 952); “inactive” with CD40, CD40 (gene 958) [13]; “inactive” with CD69, CD69 (gene 969).
Regarding `Cc1ccc(O)cc1C`, the outcome was “inactive” in assay [1]; “inactive” in assay [2]; “inactive” in [3]; “inactive” in assay [4]; “inactive” in assay [5]; “inactive” in the assay with CD40, CD40 (gene 958) [6]. Moreover, the result in assay [7], in assay [8], in [9], in [10], in [11] and in assay [12] was inactive. Moreover, the outcome in assay [15] was “inactive”; with CD38, CD38 (gene 952), “inactive”; with CD40, CD40 (gene 958) [13], “inactive”; with CD69, CD69 (gene 969), “inactive”.
`NC(=O)C(F)(F)C(F)(F)F`: the outcome is “inactive” in assay [1]; “inactive” in assay [3]; “inactive” in assay [4]; “inactive” in assay [5]; “inactive” with CD40, CD40 (gene 958) [6]; “inactive” in [7]. In addition, the outcome in assay [8], in assay [9], in assay [10], in assay [16], in assay [11] and in assay [12] was inactive. For the same molecule, the outcome with CD38, CD38 (gene 952) is “inactive”; with CD40, CD40 (gene 958) [13], “inactive”; with CD69, CD69 (gene 969) it was “inactive”.
Take `CC(C)(C)c1ccc(O)cc1`: the outcome was “inactive” in assay [1]; “inactive” in assay [2]; “inactive” in assay [3]; “inactive” in assay [4]; “inactive” in assay [5]; “inactive” with CD40, CD40 (gene 958) [6]. The result in [7], in [8], in assay [9], in assay [10], in assay [11] and in assay [17] was inactive. The outcome in assay [12] was “inactive”; in the assay with CD38, CD38 (gene 952) it was “inactive”; in the assay with CD40, CD40 (gene 958) [13], “inactive”; in the assay with CD69, CD69 (gene 969), “inactive”.
Usually AC50 stands for the concentration giving half of the maximal activity seen. On to `O=C(O)C(F)(OC(F)(F)C(F)(F)C(F)(F)F)C(F)(F)F` (configuration not stated), for which the outcome was “inactive” in [1]; “inactive” in assay [3]; “inactive” in assay [4]; “inactive” in [5]; “inactive” in the assay with CD40, CD40 (gene 958) [6]; “inactive” in assay [7]. In addition, the result in [8], in [9], in assay [10], in assay [16], in assay [17] and in assay [12] was inactive. Further, the outcome in the assay with CD38, CD38 (gene 952) is “inactive”; in the assay with CD40, CD40 (gene 958) [13], “inactive”; in the assay with CD69, CD69 (gene 969) it was “inactive”; in assay [14], “inactive”. In addition, the AC50 is 18 µM (active) and 12.1 µM (active) in [8]; 1410 nM (active) in [17].
